Results filed as inconclusive are left out. Calls of active or inactive are those of the source.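 Rule for the calls: active = falling viability signal at all three exposure times, each curve midpoint within twice the top tested dose; inconclusive = exposure times disagree or curves are weak or poorly fitted; inactive = all exposure times inactive, including rising signal.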
Experiment: cytotoxicity in SNB-75 CNS cells – cell-based, Alamar Blue fluorescence, 8-48 h, dry powder, mechanism study for HRAS target identification, late-stage follow-up (AID 720613)
Settings: SNB-75 viability, 24 h; series mostly up to 35 µM

Row | Compound | outcome
1 | CCC(=O)N(c1ccc(OC)c(Cl)c1)C(C(=O)NCCc1ccccc1)c1cccs1 (configuration not stated) | inactive
2 | Cc1onc(C(=O)N2CCN(C(c3ccncc3)c3ccncc3)CC2)c1[N+](=O)[O-] | inactive
